These results are taken from PubChem BioAssay (EPA / NIEHS).

Molecules are shown by their SMILES. Active and inactive are the calls of the source. Rule for the calls: active = hit-call score of the fitted dose curve at least 0.9, where 1 is the maximum; inactive = score below 0.9.

The assay in a line: ATG_M_06_CIS: Attagene CIS-FACTORIAL HepG2 Assay for M06 Transcription Factor (Internal Marker) (AID 2282950). Conditions: HepG2 Attagene CIS-FACTORIAL M06 internal marker reporter; actives raise or lower the signal. Here is the method:
ATG_CIS is a cell-based, multiplexed-readout assay that uses HepG2, a human liver cell line, with measurements taken at 24 hours after chemical dosing in a 24-well plate.ATG_M_06_CIS is one of 52 assay component(s) measured or calculated from the ATG_CIS assay. It is designed to make measurements of mRNA induction, a form of inducible reporter, as detected with fluorescence intensity signals by Reverse transcription polymerase chain reaction (RT-PCR) and Capillary electrophoresis technology.Data from the assay component ATG_M_06_CIS was analyzed into 1 assay endpoint. This assay endpoint, ATG_M_06_CIS, was analyzed with bidirectional fitting relative to DMSO as the negative control and baseline of activity. Using a type of inducible reporter, measures of mRNA for gain or loss-of-signal activity can be used to understand the background control at the transcription factor-level as they relate to the gene . Furthermore, this assay endpoint can be referred to as a secondary readout, because this assay has produced multiple assay endpoints where this one serves a background control function. To generalize the intended target to other relatable targets, this assay endpoint is annotated to the background measurement intended target family, where the subfamily is internal marker.
Human liver HepG2 cells are transiently transfected with multiple reporter transcription units (MRTUs) in 6-well plates using FuGene 6 reagent (Roche; 3 ml FuGene/1 mg DNA). The MRTU constructs are regulated by a cis-regulating element (promoter). […] A major difference between the CIS and TRANS system is that in CIS activities of endogenous TFs are measured, whereas the TRANS assay evaluates changes in activities of exogenous, chimeric NR-Gal4 proteins. […] At the end of 24 hour incubation, total RNA was isolated using TriZol reagent (Invitrogen). The isolated RNA is then reverse-transcribed using oligo(dT) primer and Mo-MLV reverse transcriptase (Invitrogen) with DNAse I (Ambion) treatment for 30 min. The one-tenth of the produced cDNA was amplified by PCR using Taq DNA polymerase (Invitrogen) and two reporter sequence-specific primers. The PCR products were fluorescently labeled by primer extension with 6-arboxyfluorescein (6-FAM) 5'-labeled reporter sequence-specific primer (2 min at 95 C, 20 s at 68 C and 10 min at 72 C) and these products were digested with 5U of HpaI (New England Biolabs) for 2h at 37 C. The fragments were purified using Qiaquick PCR columns (Qiagen), analyzed on an ABI 3130xL genetic analyzer (Applied Biosystems) with peak positions identified by using a set of X-rhodamine (ROX)-labeled MapMarker1000 molecular weight standards (BioVentures). The raw capillary electrophoresis data was processed using Attagraph software (Attagene).
Turning to `O=C(O)c1c(Cl)ccc2cc(Cl)cnc12`, the call was inactive.

On to `CCCN(CC)CC1COC2(CCC(C(C)(C)C)CC2)O1` (stereo not given), for which the compound was called inactive.

Regarding `CC1(C)CON(Cc2ccccc2Cl)C1=O`, the outcome was inactive.

Take `O=C(Nc1ccccc1-c1ccc(Cl)cc1)c1cccnc1Cl`: the compound was classed as inactive.

Consider `COP(=O)(OC)O/C(C)=C/C(=O)N(C)C`, for which the outcome was inactive.

`Cc1ccc(N=CN(C)C=Nc2ccc(C)cc2C)c(C)c1`: the compound was called inactive.

On to `O=C1C2CC=CCC2C(=O)N1SC(Cl)(Cl)Cl` (stereo not given), for which the call was inactive.

For the compound `COC(=O)NC(=S)Nc1ccccc1NC(=S)NC(=O)OC`, the outcome was inactive.

In the case of `CC1(C)C(C=C(Cl)Cl)C1C(=O)OC(C#N)c1cccc(Oc2ccccc2)c1` (stereo not given), the outcome was inactive.

For `CC(C)Oc1cccc(NC(=O)c2ccccc2C(F)(F)F)c1`, the call was inactive.

Consider `COc1cc(OC)nc(NC(=O)NS(=O)(=O)c2ncccc2OCC(F)(F)F)n1`, for which the result was inactive.

For the compound `Nc1c(Cl)c(F)nc(OCC(=O)O)c1Cl`, the compound was called inactive.

For the compound `N#Cc1c(Cl)cccc1Cl`, the compound was classed as inactive.

Regarding `COP(=S)(OC)SCn1nnc2ccccc2c1=O`, the compound was called inactive.

On to `COc1cc(Cl)c(OC)cc1Cl`, for which the result was inactive.

As for `Cn1c(-c2ccccc2)cc(-c2ccccc2)[n+]1C`, the compound was called inactive.

`COC(=O)NS(=O)(=O)c1ccc(N)cc1`: the result was inactive.

Regarding `CC(C)N1C(=O)N(c2ccccc2)CSC1=NC(C)(C)C`, the call was inactive.

Regarding `CC(C)C1(C)N=C(c2ncccc2C(=O)O)NC1=O` (stereo not given), the compound was called inactive.

Consider `CCCCC(C#N)(Cn1cncn1)c1ccc(Cl)cc1` (stereo not given), for which the call was inactive.

For the compound `CCNP(=S)(OC)O/C(C)=C/C(=O)OC(C)C` (stereo not given), the call was inactive.

In the case of `Nc1cnn(-c2ccccc2)c(=O)c1Cl`, the compound was called inactive.

Regarding `CC1(C)CCC(=Cc2ccc(Cl)cc2)C1(O)Cn1cncn1` (stereo not given), the result was inactive.

On to `CCCCC(O)(Cn1cncn1)c1ccc(Cl)cc1Cl` (stereo not given), for which the call was inactive.

Turning to `COCc1cnc(C2=NC(C)(C(C)C)C(=O)N2)c(C(=O)O)c1` (stereo not given), the call was inactive.

`COC(=O)c1c(C(F)F)nc(C(F)(F)F)c(C2=NCCS2)c1CC(C)C`: the compound was called inactive.

Turning to `CCOc1nc(C(Cl)(Cl)Cl)ns1`, the compound was called inactive.

As to `O=c1n(Cl)c(=O)n(Cl)c(=O)n1Cl`, the compound was called inactive.

With `COCC(C)N(C(=O)CCl)c1c(C)csc1C` (stereo not given), the result was inactive.

Turning to `Nc1c(Cl)c(Cl)nc(C(=O)O)c1Cl`, the outcome was inactive.

As for `Clc1nc(Cl)nc(Nc2ccccc2Cl)n1`, the compound was called inactive.

For the compound `COP(=S)(OC)Oc1ccc([N+](=O)[O-])c(C)c1`, the compound was classed as inactive.

Regarding `CC(C)=CC1C(C(=O)OCc2coc(Cc3ccccc3)c2)C1(C)C` (stereo not given), the compound was classed as inactive.

On to `CCOP(=S)(OCC)Oc1nc(Cl)n(C(C)C)n1`, for which the outcome was inactive.

For the compound `Cc1cc(C)nc(Nc2ccccc2)n1`, the result was inactive.

With `CCOP(=O)(OCC)Oc1nc(Cl)c(Cl)cc1Cl`, the compound was called inactive.

For the compound `CCOc1nc(F)cc2nc(S(=O)(=O)Nc3c(Cl)cccc3Cl)nn12`, the outcome was inactive.

On to `CSC(=O)c1c(C(F)F)nc(C(F)(F)F)c(C(=O)SC)c1CC(C)C`, for which the result was inactive.

For the compound `CCCCOCN(C(=O)CCl)c1c(CC)cccc1CC`, the compound was classed as inactive.

Regarding `C=C(C)CN(CC)c1c([N+](=O)[O-])cc(C(F)(F)F)cc1[N+](=O)[O-]`, the call was inactive.
